Common to all, as to experiment: DAPPL (digital affinity profiling via proximity ligation, sequencing); 10 mM Tris-HCl pH 7.5, 50 mM NaCl, 1 mM DTT, 4% glycerol, room temperature, 30 min; GST-TFs on glutathione beads, 16-mer random dsDNA library, 0.1% formaldehyde crosslink after washing; high values mean tight binding
Common to all, as to conditions: protein: recombinant; tags: N-terminal GST; dsDNA, one strand shown

One assay addresses T1, FLI1 (Homo sapiens, UniProt Q01543 1-452).
T1 sequence: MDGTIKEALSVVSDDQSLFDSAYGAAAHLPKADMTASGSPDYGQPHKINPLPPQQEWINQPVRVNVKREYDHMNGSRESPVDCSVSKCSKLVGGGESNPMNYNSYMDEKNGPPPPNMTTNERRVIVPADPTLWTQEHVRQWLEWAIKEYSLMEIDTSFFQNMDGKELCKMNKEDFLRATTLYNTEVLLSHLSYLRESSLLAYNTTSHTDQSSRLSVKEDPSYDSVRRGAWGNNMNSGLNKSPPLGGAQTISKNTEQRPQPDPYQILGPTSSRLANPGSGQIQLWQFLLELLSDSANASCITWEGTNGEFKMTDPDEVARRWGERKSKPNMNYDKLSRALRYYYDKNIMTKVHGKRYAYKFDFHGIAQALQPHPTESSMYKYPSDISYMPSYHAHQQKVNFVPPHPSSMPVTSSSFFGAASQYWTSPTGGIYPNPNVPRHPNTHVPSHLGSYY
The method in brief:
(§1)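 Binding signal is defined as a hexamer's read frequency for one factor over its frequency for the tag-only sample. To obtain reads, GST-fused human transcription factors were expressed in yeast, captured on glutathione beads, barcoded with DNA and pooled with that sample. Pools met 200 nmole of a 16-mer random double-stranded DNA library in Tris/NaCl/DTT/glycerol buffer for 30 min at room temperature before washing, 0.1% formaldehyde crosslinking, proximity ligation (BsaI/T4 ligase, 1 h, 37 °C), PCR and Illumina NextSeq500 sequencing.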

The next assay concerns the target T2, ELK1 (Homo sapiens, UniProt P19419 1-428).
T2 sequence: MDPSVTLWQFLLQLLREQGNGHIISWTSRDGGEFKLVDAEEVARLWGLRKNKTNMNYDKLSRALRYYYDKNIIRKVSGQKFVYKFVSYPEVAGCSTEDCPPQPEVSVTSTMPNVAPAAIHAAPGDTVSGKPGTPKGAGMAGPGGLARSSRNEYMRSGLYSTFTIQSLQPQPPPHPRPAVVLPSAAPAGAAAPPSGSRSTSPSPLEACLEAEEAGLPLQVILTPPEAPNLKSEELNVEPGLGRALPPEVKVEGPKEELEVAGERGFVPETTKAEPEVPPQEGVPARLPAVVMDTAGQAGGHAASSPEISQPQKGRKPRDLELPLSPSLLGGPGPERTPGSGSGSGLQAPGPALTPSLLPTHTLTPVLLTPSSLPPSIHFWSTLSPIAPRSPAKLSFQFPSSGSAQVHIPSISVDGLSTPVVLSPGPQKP
The method in brief:
as §1

In the next assay the target is T3, GABPA (Homo sapiens, UniProt Q06546 1-454).
T3 sequence: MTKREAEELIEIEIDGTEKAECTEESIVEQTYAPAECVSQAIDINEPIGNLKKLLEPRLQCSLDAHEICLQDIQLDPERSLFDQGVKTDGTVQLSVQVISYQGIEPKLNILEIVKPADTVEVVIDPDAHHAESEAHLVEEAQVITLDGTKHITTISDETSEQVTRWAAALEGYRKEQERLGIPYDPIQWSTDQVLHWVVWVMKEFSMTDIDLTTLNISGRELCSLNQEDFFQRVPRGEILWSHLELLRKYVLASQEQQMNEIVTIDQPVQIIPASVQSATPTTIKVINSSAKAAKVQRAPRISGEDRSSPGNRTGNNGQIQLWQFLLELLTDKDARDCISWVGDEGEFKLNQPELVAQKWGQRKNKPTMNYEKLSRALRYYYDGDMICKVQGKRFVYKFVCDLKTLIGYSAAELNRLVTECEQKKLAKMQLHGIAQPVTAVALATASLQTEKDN
An outline of the steps: as §1

The next assay addresses T4, ERG (Homo sapiens, UniProt P11308 1-479).
T4 sequence: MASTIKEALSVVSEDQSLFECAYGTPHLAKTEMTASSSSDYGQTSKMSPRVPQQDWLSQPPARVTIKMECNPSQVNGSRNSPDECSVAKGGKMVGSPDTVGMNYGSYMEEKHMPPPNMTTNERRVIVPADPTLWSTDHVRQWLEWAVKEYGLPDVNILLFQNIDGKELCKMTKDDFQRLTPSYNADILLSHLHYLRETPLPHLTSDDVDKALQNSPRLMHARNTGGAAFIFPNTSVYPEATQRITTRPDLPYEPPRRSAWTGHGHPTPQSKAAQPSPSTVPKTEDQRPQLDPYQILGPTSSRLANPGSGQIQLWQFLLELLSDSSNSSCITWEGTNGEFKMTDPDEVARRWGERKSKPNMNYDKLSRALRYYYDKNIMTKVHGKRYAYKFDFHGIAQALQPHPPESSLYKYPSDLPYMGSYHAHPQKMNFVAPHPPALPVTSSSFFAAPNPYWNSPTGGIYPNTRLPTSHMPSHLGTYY
The method in brief:
as §1

The target in another assay is ELF1 (Homo sapiens, UniProt P32519 1-619). The method in brief: as §1
In a further assay the target is T5, EHF (Homo sapiens, UniProt Q9NZC4 1-300).
T5 sequence: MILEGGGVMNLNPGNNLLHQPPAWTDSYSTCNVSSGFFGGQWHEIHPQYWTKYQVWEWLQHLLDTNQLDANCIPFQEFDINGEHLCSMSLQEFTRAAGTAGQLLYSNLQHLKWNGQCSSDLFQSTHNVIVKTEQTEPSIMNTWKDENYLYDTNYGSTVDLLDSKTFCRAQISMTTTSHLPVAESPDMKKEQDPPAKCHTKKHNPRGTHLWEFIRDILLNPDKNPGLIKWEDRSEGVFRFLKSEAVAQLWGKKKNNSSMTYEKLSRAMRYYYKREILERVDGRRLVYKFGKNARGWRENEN
The method in brief:
as §1

For the next assay, the target named is SPI1 (Homo sapiens, UniProt P17947 1-270). The method in brief: as §1
The next assay addresses SPIB (Homo sapiens, UniProt Q01892 1-262). An outline of the steps:
as §1

A further assay deals with T6, ELK3 (Homo sapiens, UniProt P41970 1-407).
T6 sequence: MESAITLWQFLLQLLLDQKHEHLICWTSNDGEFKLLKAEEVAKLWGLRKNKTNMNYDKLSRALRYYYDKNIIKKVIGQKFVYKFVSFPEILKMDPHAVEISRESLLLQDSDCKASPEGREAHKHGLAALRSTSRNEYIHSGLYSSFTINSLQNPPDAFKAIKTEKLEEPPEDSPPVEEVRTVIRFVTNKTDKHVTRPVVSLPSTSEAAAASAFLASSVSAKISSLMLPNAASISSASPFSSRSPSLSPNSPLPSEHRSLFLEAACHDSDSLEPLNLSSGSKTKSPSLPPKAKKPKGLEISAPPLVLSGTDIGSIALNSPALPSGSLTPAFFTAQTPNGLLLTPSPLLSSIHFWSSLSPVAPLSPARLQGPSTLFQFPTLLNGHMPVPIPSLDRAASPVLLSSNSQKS
The method in brief: as §1

The values that follow come from article PMC7862700, “An all-to-all approach to the identification of sequence-specific readers for epigenetic DNA modifications on cytosine”.

Chain of ELF1 (P32519 whole entry): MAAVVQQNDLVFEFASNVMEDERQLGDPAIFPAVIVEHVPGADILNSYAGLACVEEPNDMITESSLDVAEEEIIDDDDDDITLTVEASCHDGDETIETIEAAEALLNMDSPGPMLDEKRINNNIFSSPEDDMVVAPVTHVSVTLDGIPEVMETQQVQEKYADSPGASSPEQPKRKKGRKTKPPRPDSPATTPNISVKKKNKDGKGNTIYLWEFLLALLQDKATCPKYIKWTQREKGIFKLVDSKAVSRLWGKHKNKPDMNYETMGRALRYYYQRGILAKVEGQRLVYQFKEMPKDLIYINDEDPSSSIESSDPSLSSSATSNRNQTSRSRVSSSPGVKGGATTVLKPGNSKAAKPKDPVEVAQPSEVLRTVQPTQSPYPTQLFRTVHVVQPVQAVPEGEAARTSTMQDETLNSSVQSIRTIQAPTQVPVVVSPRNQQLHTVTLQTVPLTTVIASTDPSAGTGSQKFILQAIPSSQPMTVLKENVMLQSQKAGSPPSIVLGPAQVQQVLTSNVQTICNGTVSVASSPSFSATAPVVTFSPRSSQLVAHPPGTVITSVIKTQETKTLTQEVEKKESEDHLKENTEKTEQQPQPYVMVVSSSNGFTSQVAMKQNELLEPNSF
Chain of SPIB (Q01892 whole entry): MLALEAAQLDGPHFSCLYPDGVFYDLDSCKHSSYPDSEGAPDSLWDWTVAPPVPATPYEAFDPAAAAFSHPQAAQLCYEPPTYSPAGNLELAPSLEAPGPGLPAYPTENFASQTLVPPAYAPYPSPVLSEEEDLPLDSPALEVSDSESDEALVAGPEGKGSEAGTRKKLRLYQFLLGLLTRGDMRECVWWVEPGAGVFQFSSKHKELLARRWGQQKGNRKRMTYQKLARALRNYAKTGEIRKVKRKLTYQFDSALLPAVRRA

As to GCTTCA, the binding signal in the assay with FLI1 is 1.35 fold enrichment (6-mer frequency, TF over GST control); in the assay with ELK1, 1.39 fold enrichment (6-mer frequency, TF over GST control); with GABPA, 1.28 fold enrichment (6-mer frequency, TF over GST control); with ERG it was 1.34 fold enrichment (6-mer frequency, TF over GST control); in the assay with ELF1, 1.33 fold enrichment (6-mer frequency, TF over GST control); with EHF, 1.4 fold enrichment (6-mer frequency, TF over GST control). For the same sequence, the binding signal in the assay with SPI1 was 1.24 fold enrichment (6-mer frequency, TF over GST control); with SPIB, 1.31 fold enrichment (6-mer frequency, TF over GST control); with ELK3 it was 1.27 fold enrichment (6-mer frequency, TF over GST control).

Regarding ACTATT, the binding signal in the assay with FLI1 is 1.29 fold enrichment (6-mer frequency, TF over GST control); in the assay with ELK1 it was 1.17 fold enrichment (6-mer frequency, TF over GST control); with GABPA, 1.33 fold enrichment (6-mer frequency, TF over GST control); with ERG it was 1.3 fold enrichment (6-mer frequency, TF over GST control); in the assay with ELF1, 1.27 fold enrichment (6-mer frequency, TF over GST control); in the assay with EHF it was 1.3 fold enrichment (6-mer frequency, TF over GST control). Besides, the binding signal with SPI1 was 1.22 fold enrichment (6-mer frequency, TF over GST control); with SPIB, 1.26 fold enrichment (6-mer frequency, TF over GST control); in the assay with ELK3 it was 1.28 fold enrichment (6-mer frequency, TF over GST control).

As to TTAAGG, the binding signal was 1.14 fold enrichment (6-mer frequency, TF over GST control) with FLI1; 1.14 fold enrichment (6-mer frequency, TF over GST control) with ELK1; 1.2 fold enrichment (6-mer frequency, TF over GST control) with GABPA; 1.18 fold enrichment (6-mer frequency, TF over GST control) with ERG; 1.13 fold enrichment (6-mer frequency, TF over GST control) with ELF1; 1.13 fold enrichment (6-mer frequency, TF over GST control) in the assay with EHF. Further, the binding signal with SPI1 was 1.26 fold enrichment (6-mer frequency, TF over GST control); in the assay with SPIB, 1.15 fold enrichment (6-mer frequency, TF over GST control); in the assay with ELK3 it was 1.06 fold enrichment (6-mer frequency, TF over GST control).

Consider GCTCCT, for which the binding signal in the assay with FLI1 is 1.54 fold enrichment (6-mer frequency, TF over GST control); with ELK1, 1.39 fold enrichment (6-mer frequency, TF over GST control); with GABPA, 1.52 fold enrichment (6-mer frequency, TF over GST control); with ERG it was 1.32 fold enrichment (6-mer frequency, TF over GST control); with ELF1, 1.45 fold enrichment (6-mer frequency, TF over GST control); with EHF, 1.41 fold enrichment (6-mer frequency, TF over GST control). Besides, the binding signal with SPI1 is 1.4 fold enrichment (6-mer frequency, TF over GST control); in the assay with SPIB it was 1.46 fold enrichment (6-mer frequency, TF over GST control); with ELK3, 1.33 fold enrichment (6-mer frequency, TF over GST control).

As to CTTTGC, the binding signal with FLI1 was 1.4 fold enrichment (6-mer frequency, TF over GST control); with ELK1, 1.29 fold enrichment (6-mer frequency, TF over GST control); in the assay with GABPA it was 1.39 fold enrichment (6-mer frequency, TF over GST control); in the assay with ERG it was 1.46 fold enrichment (6-mer frequency, TF over GST control); in the assay with ELF1, 1.32 fold enrichment (6-mer frequency, TF over GST control); with EHF, 1.32 fold enrichment (6-mer frequency, TF over GST control). For the same sequence, the binding signal with SPI1 is 1.21 fold enrichment (6-mer frequency, TF over GST control); in the assay with SPIB, 1.32 fold enrichment (6-mer frequency, TF over GST control); with ELK3 it was 1.33 fold enrichment (6-mer frequency, TF over GST control).

Regarding TTAGTT, the binding signal is 1.36 fold enrichment (6-mer frequency, TF over GST control) with FLI1; 1.38 fold enrichment (6-mer frequency, TF over GST control) with ELK1; 1.18 fold enrichment (6-mer frequency, TF over GST control) in the assay with GABPA; 1.24 fold enrichment (6-mer frequency, TF over GST control) in the assay with ERG; 1.31 fold enrichment (6-mer frequency, TF over GST control) with ELF1; 1.3 fold enrichment (6-mer frequency, TF over GST control) with EHF. Further, the binding signal with SPI1 is 1.27 fold enrichment (6-mer frequency, TF over GST control); with SPIB it was 1.31 fold enrichment (6-mer frequency, TF over GST control); with ELK3, 1.31 fold enrichment (6-mer frequency, TF over GST control).

Regarding TTTCGG, the binding signal was 1.08 fold enrichment (6-mer frequency, TF over GST control) with FLI1; 1.14 fold enrichment (6-mer frequency, TF over GST control) with ELK1; 1.14 fold enrichment (6-mer frequency, TF over GST control) in the assay with GABPA; 1.26 fold enrichment (6-mer frequency, TF over GST control) with ERG; 1.22 fold enrichment (6-mer frequency, TF over GST control) in the assay with ELF1; 1.18 fold enrichment (6-mer frequency, TF over GST control) with EHF. Further, the binding signal in the assay with SPI1 was 1.36 fold enrichment (6-mer frequency, TF over GST control); in the assay with SPIB it was 1.14 fold enrichment (6-mer frequency, TF over GST control); with ELK3, 1.22 fold enrichment (6-mer frequency, TF over GST control).

Consider GCTCTA, for which the binding signal with FLI1 was 1.17 fold enrichment (6-mer frequency, TF over GST control); with ELK1, 1.09 fold enrichment (6-mer frequency, TF over GST control); with GABPA, 1.11 fold enrichment (6-mer frequency, TF over GST control); with ERG it was 1.24 fold enrichment (6-mer frequency, TF over GST control); in the assay with ELF1, 1.13 fold enrichment (6-mer frequency, TF over GST control); with EHF, 1.23 fold enrichment (6-mer frequency, TF over GST control). For the same sequence, the binding signal in the assay with SPI1 was 1.04 fold enrichment (6-mer frequency, TF over GST control); with SPIB it was 1.09 fold enrichment (6-mer frequency, TF over GST control); in the assay with ELK3, 1.09 fold enrichment (6-mer frequency, TF over GST control).
